Assay results from PubChem BioAssay AID463173 (ICCB-Longwood Screening Facility, Harvard Medical School, 2010).
About 4,300 (8.3%) of roughly 52,000 compounds were called active. Shown is part of a subset that was picked to be rich in actives. Values without a mark were called inactive. No stated cut-off is given here; in the data, active means survival mostly below about 52% (no sharp cut-off); inactive means mostly above about 56%.

Test system: DeltatarO mutant
Assay: growth inhibition of S. aureus wild type versus tarO mutant, primary screen, teichoic acid synthesis inhibitors, RN4220, OD600 (AID 463173)
Settings: OD600, 18 h, active compounds read low, screened at 18.75 µg/mL (by protocol)

Compound	survival
CN(C(=O)c1cc2nc(-c3ccco3)cc(C(F)(F)F)n2n1)C12CC3CC(CC(C3)C1)C2	110%
COc1ccc(N2C(=O)CSC23C(=O)N(CC(=O)NCCc2ccccc2)c2ccccc23)cc1 (stereo unspecified)	94%
CCc1cccc(NC(=O)c2cc3c(=O)[nH]c4ccccc4c3n2C)c1	89%
Cn1c(=O)c2c(-c3ccccc3Cl)n(Cc3ccc(Cl)cc3)cc2n(C)c1=O	60%
CCN(c1ccc(C)cc1)S(=O)(=O)c1nnc(NC(=O)C2CCCCC2)s1	109%
O=C(O)c1cccc(NC2SC(=O)N(c3ccccc3)C2=O)c1 (stereo unspecified)	107%
CCOc1ccc(CNC(=O)CCC(=O)N2CC(C)Sc3ccccc32)cc1 (stereo unspecified)	56%
CCN1CCN(c2cc(C)c3cc(NC(=O)/C=C/c4cccc(OC)c4OC)ccc3n2)CC1	43% (active)
COC(=O)c1ccccc1NC(=O)c1cc2c(-c3ccc(OC)c(OC)c3)nn(C)c2s1	97%
CCCCCn1c(CNC(=O)c2ccc(F)cc2)nc2ccccc21	68%
Cc1ccc(C)c(Cn2c(C3CC(=O)N(c4ccccc4C)C3)nc3ccccc32)c1 (stereo unspecified)	80%
O=C(NCCn1ccc2ccccc21)c1ccc(Cl)cc1	87%
Cc1cc(C)cc(NC(=O)c2sc3nc(-c4cc5ccccc5oc4=O)[nH]c(=O)c3c2C)c1	43% (active)
O=C(Nc1ccc(OC(F)(F)F)cc1)C1CCCN(S(=O)(=O)c2ccc(Br)s2)C1 (stereo unspecified)	80%
O=C(Cn1c(=O)n(Cc2ccco2)c(=O)c2oc3ccccc3c21)Nc1ccccc1	67%
Cc1oc(-c2ccc(C(=O)NCc3ccccc3)cc2)nc1CS(=O)(=O)c1ccccc1	88%
COc1cccc(C(=O)Nc2ccc3nc(SCc4ccc(C)cc4)sc3c2)c1	64%
CCOc1ccc(-c2nc(CSCC(=O)NCc3ccc(Cl)cc3)c(C)o2)cc1	95%
O=C(c1cccc(F)c1)N1CCC(c2c[nH]c3ccccc23)(c2c[nH]c3ccccc23)CC1	86%
O=C(Nc1nncs1)C1c2ccccc2Oc2ccccc21	108%
CCOc1ccc(S(=O)(=O)N2CCN(Cc3nc4ccc(C)cc4o3)CC2)cc1	73%
CCCCNC(=O)C1CCN(Cc2cccc(OC)c2O)CC1	78%
CSc1ccc(C2c3c(-c4ccccc4O)n[nH]c3C(=O)N2Cc2ccncc2)cc1 (stereo unspecified)	70%

Compound	survival
Cc1ccc(C)c(CNC(=O)CN2C(=O)CSc3ccc(S(=O)(=O)N(C)C)cc32)c1	87%
Cc1ccc(CN2CCC(CNc3ncnc4onc(-c5ccc(F)cc5)c34)CC2)cc1	-2% (active)
Fc1ccccc1Nc1c2c(nc3ccccc13)CCC2	95%
O=C(c1ccc(Cl)cc1)N1CCC(c2ccncc2)CC1	87%
CN1C(=O)/C(=C/c2cccs2)SC1=S	113%
CCCCn1c(=NC(=O)c2c(-c3c(F)cccc3Cl)noc2C)c(C(=O)OCC)cc2c(=O)n3ccccc3nc21	170%
CN1C(=O)C2(c3ccccc31)N(c1ccccc1)C(=O)CS2(=O)=O (stereo unspecified)	91%
Cc1ccc(Cl)cc1-n1ncc2c(NCCC3=CCCCC3)ncnc21	91%
CC(C)NC(=O)c1nn(C)c2c1CS(=O)(=O)c1ccccc1-2	51% (active)
CCN(CC)C(=O)c1sc(NC(=O)C2c3ccccc3Oc3ccccc32)c(C(=O)OC(C)C)c1C	30% (active)
Cc1cccc(CS(=O)(=O)Cc2ccc(C(=O)NCc3ccccc3)o2)c1	124%
CC(C)(C)c1ccc(Cn2c(Cc3ccccc3)nc3ccccc32)cc1	0% (active)
O=C(NCCc1nc2ccccc2n1Cc1ccc(Cl)cc1Cl)c1ccco1	49% (active)
O=C(Oc1ccc(F)cc1)c1nc(SCc2ccc(F)cc2)ncc1Cl	79%
Cc1cc(C)cc(Nc2ncnc3sc4c(c23)CCCC4)c1	0% (active)
CCOc1ccc(C2C(=O)N(C3CCCCCC3)CC(=O)N2Cc2ccc(F)cc2)cc1OC (stereo unspecified)	117%
Cc1cccc(C(=O)Nc2nnc(S(=O)(=O)N(C)c3ccccc3C)s2)c1	32% (active)
CCOC(=O)c1ccccc1NC(=O)CSc1ccc(-c2sc(C)nc2C)nn1	91%
Cc1nc2c3ccccc3nc(NNC(=O)CCC(=O)N3CCN(c4cccc(C(F)(F)F)c4)CC3)n2n1	57%
C=CCn1c(C)c(C=C(C#N)C#N)c2ccccc21	99%
COc1ccc(OC)c(NC(=O)N2c3ccccc3Sc3ccccc32)c1	5% (active)
O=C(CSc1nc2c([nH]c3ccccc32)c(=O)n1-c1ccccc1)N1CCCCC1	73%
COc1ccc(C(=O)n2nc(N)c3cc4ccc(C)cc4nc32)cc1OC	94%
